High-throughput results: PubChem BioAssay, National Center for Advancing Translational Sciences (NCATS)
HepG2 viability: kills HepG2 cells in TGF-b inhibitor counter-screen; Potency, µM (titrated, usually from 46.1 µM), actives largely listed as cytotoxic; hit rate 0.76% among 410,000; HepG2 CAGA-GFP viability, ATP luminescence, 18 h; AID 588856
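HepG2 CAGA-GFP cells (1000/well, DMEM with 1% FBS) received compound, then TGF-beta at 500 pg/mL final, and were incubated 18 hours at 37 degrees C. Viability was read by CellTiter-Glo luminescence. Media-only wells were set as complete cell-killing and DMSO as no toxicity.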
ATXN viability: reduces viability in counter-screen for ATXN expression inhibitors; S2 cells (HEK-293 line with an ATXN2-luciferase reporter) viability, CellTiter-Fluor protease fluorescence, 24 h; Potency, µM (doses to about 56.7 µM), hits mostly cytotoxic; hit rate 0.49% among 400,000; AID 651635; note: nearly all actives have a fitted effect of over 40% in size
TGFb SMAD3 inh: TGF-b pathway inhibition. HepG2 CAGA-GFP TGF-b/SMAD3 reporter, GFP fluorescence, 18 h; TGF-beta stimulated, 500 pg/mL final. Potency, µM (titrated, usually from 46.1 µM), hits mostly inhibitors. hit rate 1.2% among 410,000; note: nearly all actives have a fitted effect of over 65% in size
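TGF-beta reporter screen: HEPG2 CAGA-GFP, 1% FBS, 500 pg/mL TGF-beta final, 18 h; per-cell GFP summed per well; curves fitted and categorized by class.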
RORg inh: inhibitors of mouse ROR gamma transcriptional activity; P51450; Drosophila S2 Gal4-RORgamma UAS-luciferase reporter, 20 h; Potency, µM (doses to about 53.6 µM), hits mostly inhibitors; hit rate 5.4% among 310,000; AID 2551; note: nearly all actives have a fitted effect of over 60% in size
Target sequence (P51450 whole entry, looked up, the tested form may be a part): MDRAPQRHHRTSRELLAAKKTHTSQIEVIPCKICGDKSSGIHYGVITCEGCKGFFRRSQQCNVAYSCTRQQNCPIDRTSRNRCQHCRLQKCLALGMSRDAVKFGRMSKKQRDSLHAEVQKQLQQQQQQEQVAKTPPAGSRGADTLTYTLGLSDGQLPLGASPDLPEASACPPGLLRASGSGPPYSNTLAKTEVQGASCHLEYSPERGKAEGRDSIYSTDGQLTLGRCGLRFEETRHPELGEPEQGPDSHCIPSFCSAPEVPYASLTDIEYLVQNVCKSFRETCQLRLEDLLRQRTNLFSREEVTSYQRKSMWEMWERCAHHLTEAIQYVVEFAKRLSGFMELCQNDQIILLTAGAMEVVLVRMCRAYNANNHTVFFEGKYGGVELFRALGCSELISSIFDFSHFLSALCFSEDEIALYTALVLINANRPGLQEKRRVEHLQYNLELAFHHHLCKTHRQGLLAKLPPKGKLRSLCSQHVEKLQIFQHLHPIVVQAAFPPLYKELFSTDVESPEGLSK
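Compounds are pin-transferred onto Drosophila Schneider cells expressing a copper-inducible Gal4–ROR gamma transactivation domain fusion. After 1 hr, copper sulfate is added to 700 uM final; luciferase is read 20 hr later.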
Gal4-VP16 FLuc: counter-screen for ROR gamma inhibitors: Gal4-VP16 reporter; hit rate 3.5% among 310,000; Drosophila S2 Gal4-VP16 UAS-luciferase, luminescence, 20 h; AID 2546; Potency, µM (doses to about 53.6 µM), actives largely listed as inhibitors;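 note: Gal4-VP16 expression switched on by copper sulfate through the metallothionein promoter; nearly all actives have a fitted effect of over 50% in size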
ATXN2 expr inh: ATXN2 expression inhibition; HEK-293 ATXN2-luciferase reporter, luminescence, 24 h; Potency, µM (doses to about 57 µM), actives largely listed as inhibitors; hit rate 0.72% among 360,000; note: nearly all actives have a fitted effect of over 55% in size
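qHTS (up to 57 uM final) was run with 24 h compound exposure of reporter cells at 37 °C. Each well was multiplexed: SteadyGlo luminescence measured ATXN2-luciferase expression after a fluorogenic Gly-Phe-AFC viability readout (25 uM final).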
Numbers stand for hits; n = inactive; u = inconclusive; x = no result shown; ! = a repeat was not active; [ ] = dose if it differs, or a comment. The list is not random: actives were taken first. Their share in the collection is about 6.3%. Calls come from the whole dose curve; as a rule, active = well fitted curve in the direction sought with a large enough effect; inconclusive = small, poorly fitted or top-dose-only effect, or another doubt; inactive = no such curve, though single readings can be large; an effect the other way counts as inactive or inconclusive.

SMILES	HepG2 viability	ATXN viability	TGFb SMAD3 inh	RORg inh	Gal4-VP16 FLuc	ATXN2 expr inh
Cc1c(Cl)cccc1NC(=S)NCCc1ccc(Cl)cc1	n	u	u	5.6µM	3.2µM	u
CC(C)(C)OC(=O)[C@H](Cc1ccccc1)NC(=O)c1[nH]cnc1C(=O)Nc1ccccc1F	11µM	18µM	u	x	x	u
CCCCCCCCCCOC(=O)Cn1c(COc2ccc(OC)cc2)[n+](C)c2ccccc21	11.2µM!	u	10µM	u	6.31µM	u
COc1ccc(-n2nc3cc(C)c(NC(=O)COc4cccc(C)c4)cc3n2)cc1	n	n	n	x	x	n
CN(C)Cc1cccc([N+](=O)[O-])c1O	n	n	n	n	n	n
COc1cccc(/C=N/NC(=O)CSc2ccccc2C)c1O	n	n	u	0.71µM	0.79µM	u
O=[N+]([O-])c1cc(Br)cc(/C=N/n2cnnc2)c1O	n	n	n	n	n	n
COc1ccc(CNC(=O)Cc2c(C)c3c(cc(C)c4c(C)coc43)oc2=O)cc1OC	n	x	n	x	x	x
CCOc1ccc(-n2nc3ccc(NC(=O)c4ccc5c(c4)OCCO5)cc3n2)cc1	n	u	n	10µM	11.2µM	u
O=C1CS/C(=N/N=C/c2cccs2)N1	n	n	n	0.56µM	u	n
Cc1cc(C(F)(F)F)n2nc(-c3ccc(Br)cc3)cc2n1	n	n	u	x	x	n
COC(=O)c1ccc(NC(=S)NCCc2ccccc2C)cc1	n	n	u	13µM	14µM	n
CN(C)CCNC(=O)c1sc2nc(-c3ccccc3)cc(C(F)(F)F)c2c1N	11µM	n	u	u	u	u
O=C(NCc1ccccn1)c1cnn(-c2ncc3c(n2)-c2ccccc2CC3)c1C1CC1	x	n	x	x	x	x
Cc1c(/C=N/NC(=O)COc2ccccc2[N+](=O)[O-])c2ccccc2n1C	n	n	u	n	n	x
COc1ccc(/C=C/c2ccnc3ccccc23)c(OC)c1	n	x	u	x	x	x
CCC1=NN(C(=O)c2ccc(Cl)cc2)C(O)(c2ccc(C)cc2)C1 (centres undefined)	13µM	n	11µM	18µM	25µM	n
Cc1ccc(C)c(N2CN(CCC3=CCCCC3)CNC2=S)c1	n	n	u	3.16µM	4.47µM	n
Cc1nnc(N/N=C/c2ccccc2O)n1N	n	u	u	1.3µM	u	n[11.3 µM]
Oc1ccc(Br)cc1/C=N/n1c(C2CCCCC2)n[nH]c1=S	n	n	n	n	u	n
O=C(CSc1n[nH]c(-c2cccs2)n1)NCc1cccs1	n	u	n	n	n	n
CC(C)(C)C1CCC(=NNc2ccc(S(N)(=O)=O)cc2[N+](=O)[O-])CC1 (centres undefined)	11.2µM	n	u	n	u	n
CCCCCCCCn1c(=O)c(C(=O)OC)c(N)c2ccccc21	n	u	16µM	3.2µM	4.5µM	n
CN(C1=C(NC(=O)c2ccc(Cl)cc2)C(=O)c2ccccc2C1=O)c1ccccc1	n	u	13µM	11µM	11µM	u
Cc1[nH]n(-c2ccccc2)c(=O)c1C=Nc1ccc(S(=O)(=O)N(C)C)cc1	n	n	n	n	n	n
SMILES	HepG2 viability	ATXN viability	TGFb SMAD3 inh	RORg inh	Gal4-VP16 FLuc	ATXN2 expr inh
CCOC(=O)/C(C#N)=C/c1ccc(-c2ccccc2)o1	n	n	n	x	x	n
COc1ccc(-c2cc(=O)c3cc(F)ccc3[nH]2)cc1	n	n	n	n	n	n
O=C(CCCOc1ccc(Cl)cc1)N1CCCCC1	n	n	n	n	n	n
Cn1c(Nc2ccc(Cl)cc2F)nc2cc(-c3ccccc3)sc2c1=O	n	n	u	x	x	n
CCn1c(=S)[nH]c2cc(S(=O)(=O)N3CCCCC3)ccc21	n	n	n	10µM	u	n
CSCCC(NC=O)C(=O)NC(C)C(=O)O (centres undefined)	n	n	n	x	x	n
O=C(Nc1cc(Cl)cc(Cl)c1)C1CC(=O)N(C2CCCC2)C1 (centres undefined)	10µM	n	u	x	x	n
COc1ccc(Cl)cc1S(=O)(=O)Nc1ccc2c(c1)n(C)c(=O)n2C	20µM!	n	n	n	n	n
COC1CC(O[C@H]2/C(C)=C/CC3CC(C[C@]4(CCC(C)C(C5CCCCC5)O4)O3)OC(=O)[C@H]3C=C(C)/C(=N/O)C4OC/C(=C\C=C\[C@@H]2C)[C@@]43O)OC(C)C1O (some centres undefined)	x	x	x	n	n	x
CCCC(c1nnnn1Cc1ccc(OC)cc1)N1CCC(C(N)=O)CC1 (centres undefined)	n	n	n	n	n	n
COc1cccc(NC(=O)Cn2nc(Cc3cccnc3)c3ccccc3c2=O)c1	n	n	n	n	n	n
CCCCC[C@H](O)/C=C/C1C(=O)C=C[C@H]1C/C=C\CCCC(=O)OC (some centres undefined)	n	x	22µM	x	x	u
CCCN(CC1CC1)c1nc(C)nc(Nc2c(Cl)cc(Cl)cc2Cl)c1Cl	n	n	n	3.5µM	n	n
Cc1ccc(/C=C/c2onc(C)c2S(=O)(=O)N2CCC(C(=O)N3CCN(c4ccccc4F)CC3)CC2)cc1	n	n	n	x	x	n
C#CCN(C[C@@H]1[C@@H](OC(=O)NCC2CCCCC2)[C@@H](OC(=O)NCC2CCCCC2)Cn2c(=O)ccc(=O)n21)S(=O)(=O)c1ccc(C)cc1	n	3.5µM	7.1µM	x	x	3.5µM
O=C(CC1S/C(=N/N=C/c2ccco2)NC1=O)Nc1ccccc1 (centres undefined)	n	n	n	n	n[10 µM]	n
O=C(CCS(=O)(=O)c1ccc(Br)s1)Nc1cc(C(F)(F)F)cc(C(F)(F)F)c1	16µM	u	u	x	x	u
COc1cccc(/C=N/NC(=S)Nc2cccc(C(=O)O)c2)c1	n	n	n	10µM	n	n
Cc1ccc(S(=O)(=O)CC#CCOC(=O)c2ccc([N+](=O)[O-])cc2)cc1	x	x	x	10µM	u	x
CCOc1ccc(S(=O)(=O)Nc2ccn(C)n2)cc1	n	n	n	x	x	x
Cc1ccc(-n2c(=O)c3ccccc3n(CC(=O)Nc3cccc(C(F)(F)F)c3)c2=O)cc1	n	n	u	x	x	n
Cc1c(Cl)cccc1NC(=S)NCc1ccc(Cl)cc1	n	n	n	x	x	n
COc1ccc(/C=C/C2=CC(C)(C)NC(=S)N2)cc1OC	n	n	n	3.2µM	n	n
CCNC(=S)N/N=C/c1ccc(OCc2ccc(C(=O)OC)cc2)cc1	n	u	n	3.16µM	u	n
C[C@H](CO)N1C[C@H](C)[C@@H](CN(C)Cc2ccc(Cl)c(Cl)c2)Oc2c(NC(=O)Cc3ccccc3)cccc2C1=O	n	14.1µM	u	x	x	28.2µM
CCOc1ccc(CNc2nc3ccccc3n2CCN2CCOCC2)cc1	n	n	u	n	n	n
O=C(N/N=C/c1ccc[nH]1)c1ccncc1	n	n	n	20µM	u	n
CC1=NN(C(=O)c2ccccc2Br)C(O)(c2ccc(Cl)cc2)C1 (centres undefined)	n	n	u	3.98µM	8.91µM	x
